In PubChem BioAssay (EPA / NIEHS):
Inconclusive results are not listed. Active and inactive are the calls of the source. The calls were made as follows, unless noted: active = hit-call score of the fitted dose curve at least 0.9, where 1 is the maximum; inconclusive = response in the unintended direction; inactive = score below 0.9.

Tests used:
[1] = molecular target: Peroxisome proliferator-activated receptor gamma (Homo sapiens) (UniProt P37231); assay: ATG_PPARg_TRANS: Attagene TRANS-FACTORIAL HepG2 Assay for human Peroxisome Proliferator-activated Receptor-gamma (PPARg) (AID 2283007)
How it was run: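 Read-out: reporter mRNA induction, detected by fluorescence after RT-PCR and capillary electrophoresis. Transiently transfected human HepG2 liver cells carrying a chimeric NR-Gal4 construct were dosed for 24 h; activity was fitted upward relative to DMSO.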

[2] = molecular target: human RAR-related Orphan Receptor beta (RORb), RORB (gene 6096) (UniProt Q92753); assay: ATG_RORb_TRANS: Attagene TRANS-FACTORIAL HepG2 Assay for human RAR-related Orphan Receptor beta (RORb) (AID 2283010)
How it was run: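 Transfect HepG2 with multiple GAL4-UAS reporter transcription units; dose chemicals for 24 h; isolate RNA, reverse-transcribe and PCR-amplify reporter sequences; label, digest and resolve fragments by capillary electrophoresis; fit increases relative to DMSO.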

[3] = molecular target: human RAR-related Orphan Receptor gamma (RORg), RORC (gene 6097) (UniProt P51449); assay: ATG_RORg_TRANS: Attagene TRANS-FACTORIAL HepG2 Assay for human RAR-related Orphan Receptor gamma (RORg) (AID 2283011)
How it was run: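 Chimeric RORg-Gal4 transactivation in transfected HepG2; 24 h exposure; RT-PCR/capillary electrophoresis readout of reporter mRNA, DMSO baseline.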

[4] = molecular target: Retinoic acid receptor RXR-alpha (Homo sapiens) (UniProt P19793); assay: ATG_RXRa_TRANS: Attagene TRANS-FACTORIAL HepG2 Assay for human Retinoid X Receptor alpha (RXRa) (AID 2283012)
How it was run: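 Measures exogenous chimeric NR-GAL4 activity in transfected HepG2 liver cells after 24 h of dosing. Induced reporter mRNA was detected by RT-PCR with capillary electrophoresis, and gain of signal was analysed against DMSO.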

[5] = molecular target: human Vitamin D Receptor (VDR), VDR (gene 7421) (UniProt P11473); assay: ATG_VDR_TRANS: Attagene TRANS-FACTORIAL HepG2 Assay for human Vitamin D Receptor (VDR) (AID 2283022)
How it was run: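 Multiplexed TRANS reporter in HepG2; 24 h treatment; reporter mRNA by RT-PCR plus capillary electrophoresis; upregulation scored relative to DMSO.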

[6] = molecular target: human Retinoic Acid Receptor gamma (RARg), RARG (gene 5916) (UniProt P13631); assay: ATG_RARg_TRANS: Attagene TRANS-FACTORIAL HepG2 Assay for human Retinoic Acid Receptor gamma (RARg) (AID 2283009)
How it was run: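 TRANS format measured activity of exogenous NR-GAL4 fusion (RARg) in transfected HepG2 liver cells after 24 h dosing. Induced reporter RNA was detected by RT-PCR/capillary electrophoresis fluorescence, analysed in the positive direction against DMSO.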

[7] = molecular target: human Retinoid X Receptor beta (RXRb), RXRB (gene 6257) (UniProt P28702); assay: ATG_RXRb_TRANS: Attagene TRANS-FACTORIAL HepG2 Assay for human Retinoid X Receptor beta (RXRb) (AID 2283013)
How it was run: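 Chimeric receptor-Gal4 activity was assessed in transiently transfected human HepG2 cells after 24 h exposure. Transcripts from GAL4-UAS reporters were quantified by fluorescent RT-PCR and capillary electrophoresis, with DMSO as negative control and baseline.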

[8] = molecular target: human Thyroid Receptor alpha (THRa1), THRA (gene 7067) (UniProt P10827); assay: ATG_THRa1_TRANS: Attagene TRANS-FACTORIAL HepG2 Assay for human Thyroid Receptor alpha (THRa1) (AID 2283014)
How it was run: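 Measured here is mRNA from a GAL4-UAS reporter in transfected HepG2 cells carrying a Gal4-fused receptor, 24 h post-dose. DMSO served as negative control and baseline.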

[9] = molecular target: Nuclear receptor subfamily 1 group I member 2 (Homo sapiens) (UniProt O75469); assay: ATG_PXR_TRANS: Attagene TRANS-FACTORIAL HepG2 Assay for human Pregnane X Receptor (PXR) (AID 2283008)
How it was run: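 Multiplexed TRANS reporter panel in HepG2; this component tracks PXR-Gal4-driven reporter mRNA after 24 h dosing, measured by RT-PCR with capillary electrophoresis fluorescence, fitted against DMSO.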

[10] = read-out: E-selectin (Homo sapiens) (UniProt P16581); assay: BSK_3C_Eselectin: BioMAP Diversity Plus: 3C Assay for Eselectin Biomarker Activity (AID 2283015; active = hit-call score of the fitted dose curve at least 0.9, where 1 is the maximum; inactive = score below 0.9); conditions: primary human endothelial cells (HUVEC); actives raise or lower the signal
How it was run: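 Endpoint derived by bidirectional fitting against DMSO vehicle; signal is ELISA-detected E-selectin from primary HUVEC at 24 h post-dosing, with parallel SRB staining (0.1% SRB, 560 nm) flagging cytotoxicity.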

[11] = read-out: Interleukin-1 alpha (IL1a), IL1A (gene 3552); assay: BSK_BE3C_IL1a: BioMAP Diversity Plus: BE3C Assay for Interleukin-1 alpha (IL1a) Biomarker Activity (AID 2283016; active = hit-call score of the fitted dose curve at least 0.9, where 1 is the maximum; inactive = score below 0.9); conditions: primary human bronchial epithelial cells; actives raise or lower the signal
How it was run: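 Signal from IL-1a ELISA, taken 24 h after chemical dosing of human bronchial epithelial cells, is compared with DMSO as baseline using bidirectional curve fitting.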

[12] = read-out: Monocyte Chemoattractant Protein-1 (MCP1), CCL2 (gene 6347); assay: BSK_4H_MCP1: BioMAP Diversity Plus: 4H Assay for Monocyte Chemoattractant Protein-1 (MCP1) Biomarker Activity (AID 2283018; active = hit-call score of the fitted dose curve at least 0.9, where 1 is the maximum; inactive = score below 0.9); conditions: primary human endothelial cells (HUVEC); actives raise or lower the signal
How it was run: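 Endothelial cells from umbilical vein were treated with test chemical, then after 24 h MCP-1 levels were quantified by ELISA; endpoint values came from bidirectional fitting with DMSO as baseline of activity.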

[13] = read-out: Human Leukocyte Antigen - DR isotype (HLADR), HLA-DRA (gene 3122); assay: BSK_3C_HLADR: BioMAP Diversity Plus: 3C Assay for Human Leukocyte Antigen - DR isotype (HLADR) Biomarker Activity (AID 2283019; active = hit-call score of the fitted dose curve at least 0.9, where 1 is the maximum; inactive = score below 0.9); conditions: primary human endothelial cells (HUVEC); actives raise or lower the signal
How it was run: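 Compound added to primary HUVEC cultures, 24 h incubation, then HLA-DR determined by ELISA; endpoint derived by bidirectional fitting relative to DMSO negative control.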

[14] = read-out: Interleukin-8 (IL8), CXCL8 (gene 3576); assay: BSK_3C_IL8: BioMAP Diversity Plus: 3C Assay for Interleukin-8 (IL8) Biomarker Activity (AID 2283020; active = hit-call score of the fitted dose curve at least 0.9, where 1 is the maximum; inactive = score below 0.9); conditions: primary human endothelial cells (HUVEC); actives raise or lower the signal
How it was run: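 Endothelial primary cells of human umbilical vein origin are dosed with chemical; after 24 h the IL-8 biomarker is measured by ELISA, and concentration–response is fitted in both directions versus DMSO.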

[15] = BSK_3C_SRB: Viability Assessment in the BioMAP Diversity Plus: 3C Assay (AID 2283023; active = hit-call score of the fitted dose curve at least 0.9, where 1 is the maximum; inactive = score below 0.9;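 also: cells read 24 h after compound dosing; fitted both ways against DMSO so a hit may be signal rise or drop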); conditions: primary human endothelial cells (HUVEC)
How it was run: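 Overt cytotoxicity is gauged in parallel confluent HUVEC cultures by SRB total-protein staining at the time of biomarker measurement, 24 h after dosing. Gain or loss of signal is fitted versus DMSO.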

[16] = read-out: Matrix Metallopeptidase 1 (MMP1), MMP1 (gene 4312); assay: BSK_BE3C_MMP1: BioMAP Diversity Plus: BE3C Assay for Matrix Metallopeptidase 1 (MMP1) Biomarker Activity (AID 2283024; active = hit-call score of the fitted dose curve at least 0.9, where 1 is the maximum; inactive = score below 0.9); conditions: primary human bronchial epithelial cells; actives raise or lower the signal
How it was run: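 MMP1 signal, measured by ELISA after a 24 h chemical exposure of human primary bronchial epithelial cells, is analysed with bidirectional fitting using DMSO as negative control.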

Measured: AC50

Nuclear receptor subfamily 1 group I member 2 (Homo sapiens), sequence (O75469 whole entry, looked up, the tested form may be a part): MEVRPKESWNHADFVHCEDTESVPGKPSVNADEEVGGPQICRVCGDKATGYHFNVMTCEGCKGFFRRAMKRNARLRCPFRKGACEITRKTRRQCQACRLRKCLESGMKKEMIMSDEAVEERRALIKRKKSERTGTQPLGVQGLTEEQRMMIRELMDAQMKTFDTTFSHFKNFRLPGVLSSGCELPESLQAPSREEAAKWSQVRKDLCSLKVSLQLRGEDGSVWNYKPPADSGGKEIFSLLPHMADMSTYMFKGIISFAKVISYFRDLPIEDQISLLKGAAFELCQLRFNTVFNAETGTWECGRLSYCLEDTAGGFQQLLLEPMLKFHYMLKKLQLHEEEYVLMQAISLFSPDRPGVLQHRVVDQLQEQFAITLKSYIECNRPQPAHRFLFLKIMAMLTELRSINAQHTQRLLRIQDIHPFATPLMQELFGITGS
Peroxisome proliferator-activated receptor gamma (Homo sapiens), sequence (P37231 whole entry, looked up, the tested form may be a part): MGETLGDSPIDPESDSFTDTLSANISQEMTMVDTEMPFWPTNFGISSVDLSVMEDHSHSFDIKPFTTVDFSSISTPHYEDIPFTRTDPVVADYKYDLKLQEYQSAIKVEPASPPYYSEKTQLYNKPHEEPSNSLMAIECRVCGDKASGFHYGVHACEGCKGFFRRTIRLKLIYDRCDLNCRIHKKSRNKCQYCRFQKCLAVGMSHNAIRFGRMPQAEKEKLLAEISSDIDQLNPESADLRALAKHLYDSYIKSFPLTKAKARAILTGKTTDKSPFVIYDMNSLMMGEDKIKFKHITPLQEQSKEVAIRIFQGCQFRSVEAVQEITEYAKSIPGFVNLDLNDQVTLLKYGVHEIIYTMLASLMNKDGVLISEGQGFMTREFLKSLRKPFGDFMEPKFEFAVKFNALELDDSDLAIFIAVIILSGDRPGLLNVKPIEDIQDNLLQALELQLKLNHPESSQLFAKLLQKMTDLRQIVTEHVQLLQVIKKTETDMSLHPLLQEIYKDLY
human Retinoic Acid Receptor gamma (RARg), RARG (gene 5916), sequence (P13631 whole entry, looked up, the tested form may be a part): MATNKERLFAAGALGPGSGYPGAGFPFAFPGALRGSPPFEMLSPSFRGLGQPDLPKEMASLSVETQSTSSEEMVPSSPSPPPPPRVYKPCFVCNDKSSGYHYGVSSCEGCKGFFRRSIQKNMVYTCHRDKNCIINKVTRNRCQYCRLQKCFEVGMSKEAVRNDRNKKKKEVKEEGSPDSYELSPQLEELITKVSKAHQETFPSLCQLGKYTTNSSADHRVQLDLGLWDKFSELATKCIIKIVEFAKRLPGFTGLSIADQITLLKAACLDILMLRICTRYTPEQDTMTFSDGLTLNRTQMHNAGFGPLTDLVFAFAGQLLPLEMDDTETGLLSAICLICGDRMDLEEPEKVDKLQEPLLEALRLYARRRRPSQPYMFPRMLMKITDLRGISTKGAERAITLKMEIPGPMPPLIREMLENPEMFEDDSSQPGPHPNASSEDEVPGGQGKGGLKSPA
human RAR-related Orphan Receptor beta (RORb), RORB (gene 6096), sequence (Q92753 whole entry, looked up, the tested form may be a part): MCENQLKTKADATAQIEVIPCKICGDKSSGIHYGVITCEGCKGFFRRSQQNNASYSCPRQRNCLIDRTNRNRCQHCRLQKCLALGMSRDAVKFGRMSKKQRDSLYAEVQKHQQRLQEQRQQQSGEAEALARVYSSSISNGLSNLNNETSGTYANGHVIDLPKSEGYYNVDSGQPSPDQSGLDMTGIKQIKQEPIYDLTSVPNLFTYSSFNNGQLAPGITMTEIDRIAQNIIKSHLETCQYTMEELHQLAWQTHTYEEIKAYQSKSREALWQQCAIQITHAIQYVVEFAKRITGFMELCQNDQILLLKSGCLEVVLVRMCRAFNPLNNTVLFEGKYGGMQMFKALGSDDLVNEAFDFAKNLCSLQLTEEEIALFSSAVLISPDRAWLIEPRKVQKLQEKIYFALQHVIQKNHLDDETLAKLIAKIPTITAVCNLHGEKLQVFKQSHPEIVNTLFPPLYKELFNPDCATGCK
Retinoic acid receptor RXR-alpha (Homo sapiens), sequence (P19793 whole entry, looked up, the tested form may be a part): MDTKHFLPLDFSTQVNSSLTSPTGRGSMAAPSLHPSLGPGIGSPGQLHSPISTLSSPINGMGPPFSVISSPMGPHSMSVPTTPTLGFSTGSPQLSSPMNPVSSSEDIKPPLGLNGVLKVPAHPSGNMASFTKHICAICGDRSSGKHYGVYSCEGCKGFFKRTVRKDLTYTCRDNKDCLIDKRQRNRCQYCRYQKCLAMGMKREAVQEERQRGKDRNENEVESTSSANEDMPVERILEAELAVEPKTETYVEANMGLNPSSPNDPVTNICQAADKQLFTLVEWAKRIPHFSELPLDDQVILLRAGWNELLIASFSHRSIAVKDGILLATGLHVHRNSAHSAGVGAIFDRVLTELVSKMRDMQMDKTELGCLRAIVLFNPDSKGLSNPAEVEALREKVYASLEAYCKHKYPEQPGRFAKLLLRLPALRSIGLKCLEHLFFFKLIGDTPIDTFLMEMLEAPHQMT
human Retinoid X Receptor beta (RXRb), RXRB (gene 6257), sequence (P28702 whole entry, looked up, the tested form may be a part): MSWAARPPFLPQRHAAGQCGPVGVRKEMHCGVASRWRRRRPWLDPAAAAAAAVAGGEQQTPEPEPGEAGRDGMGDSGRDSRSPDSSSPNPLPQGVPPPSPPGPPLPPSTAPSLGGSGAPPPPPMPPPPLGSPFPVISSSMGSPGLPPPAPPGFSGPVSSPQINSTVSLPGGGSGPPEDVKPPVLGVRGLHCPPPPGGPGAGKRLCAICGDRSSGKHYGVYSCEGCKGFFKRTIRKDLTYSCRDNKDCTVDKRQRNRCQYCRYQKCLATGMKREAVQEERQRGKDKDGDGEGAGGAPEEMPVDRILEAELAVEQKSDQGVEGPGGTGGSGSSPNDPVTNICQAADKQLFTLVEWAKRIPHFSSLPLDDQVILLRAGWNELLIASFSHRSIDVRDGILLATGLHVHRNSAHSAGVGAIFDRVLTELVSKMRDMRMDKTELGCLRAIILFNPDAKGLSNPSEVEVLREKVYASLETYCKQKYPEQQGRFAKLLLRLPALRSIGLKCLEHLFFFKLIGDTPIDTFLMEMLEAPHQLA
human Vitamin D Receptor (VDR), VDR (gene 7421), sequence (P11473 whole entry, looked up): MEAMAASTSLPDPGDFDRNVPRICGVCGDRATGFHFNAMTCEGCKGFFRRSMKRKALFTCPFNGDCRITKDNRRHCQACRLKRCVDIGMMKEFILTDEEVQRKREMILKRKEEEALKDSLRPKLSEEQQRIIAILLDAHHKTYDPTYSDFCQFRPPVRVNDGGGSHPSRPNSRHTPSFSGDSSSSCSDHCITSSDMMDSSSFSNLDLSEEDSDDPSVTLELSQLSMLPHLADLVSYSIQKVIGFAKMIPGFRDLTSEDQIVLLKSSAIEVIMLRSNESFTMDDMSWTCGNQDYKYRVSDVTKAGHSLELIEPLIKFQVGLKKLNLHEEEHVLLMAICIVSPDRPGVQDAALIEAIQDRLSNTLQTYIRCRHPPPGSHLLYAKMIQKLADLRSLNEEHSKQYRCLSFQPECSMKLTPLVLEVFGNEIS
human Thyroid Receptor alpha (THRa1), THRA (gene 7067), sequence (P10827 whole entry, looked up, the tested form may be a part): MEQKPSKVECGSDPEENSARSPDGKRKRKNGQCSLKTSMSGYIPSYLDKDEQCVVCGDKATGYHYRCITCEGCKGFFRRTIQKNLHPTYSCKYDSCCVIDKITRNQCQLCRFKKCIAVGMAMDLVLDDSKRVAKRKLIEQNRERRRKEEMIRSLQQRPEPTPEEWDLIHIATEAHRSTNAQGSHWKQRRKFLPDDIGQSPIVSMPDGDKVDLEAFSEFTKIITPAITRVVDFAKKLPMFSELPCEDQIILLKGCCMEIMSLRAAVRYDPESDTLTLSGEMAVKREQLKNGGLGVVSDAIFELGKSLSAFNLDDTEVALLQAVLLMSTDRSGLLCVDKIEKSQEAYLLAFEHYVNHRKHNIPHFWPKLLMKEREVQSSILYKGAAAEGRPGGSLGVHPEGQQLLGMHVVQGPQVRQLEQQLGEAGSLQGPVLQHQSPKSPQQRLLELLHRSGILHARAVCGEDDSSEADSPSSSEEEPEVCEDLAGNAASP
human RAR-related Orphan Receptor gamma (RORg), RORC (gene 6097), sequence (P51449 whole entry, looked up, the tested form may be a part): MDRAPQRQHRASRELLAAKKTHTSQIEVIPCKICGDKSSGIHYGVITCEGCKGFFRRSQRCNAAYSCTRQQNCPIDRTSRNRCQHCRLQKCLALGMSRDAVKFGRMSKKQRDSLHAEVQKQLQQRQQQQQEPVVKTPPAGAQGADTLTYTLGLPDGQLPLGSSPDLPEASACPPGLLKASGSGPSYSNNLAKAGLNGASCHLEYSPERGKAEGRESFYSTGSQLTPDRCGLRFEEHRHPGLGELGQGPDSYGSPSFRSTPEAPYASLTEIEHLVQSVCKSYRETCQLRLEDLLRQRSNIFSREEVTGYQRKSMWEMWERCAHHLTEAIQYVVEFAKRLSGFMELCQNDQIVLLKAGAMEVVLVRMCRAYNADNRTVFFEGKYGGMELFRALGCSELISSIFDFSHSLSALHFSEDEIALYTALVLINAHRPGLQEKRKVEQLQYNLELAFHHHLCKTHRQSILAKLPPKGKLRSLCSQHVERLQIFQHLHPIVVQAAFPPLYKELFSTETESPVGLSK
E-selectin (Homo sapiens), sequence (P16581 whole entry, looked up): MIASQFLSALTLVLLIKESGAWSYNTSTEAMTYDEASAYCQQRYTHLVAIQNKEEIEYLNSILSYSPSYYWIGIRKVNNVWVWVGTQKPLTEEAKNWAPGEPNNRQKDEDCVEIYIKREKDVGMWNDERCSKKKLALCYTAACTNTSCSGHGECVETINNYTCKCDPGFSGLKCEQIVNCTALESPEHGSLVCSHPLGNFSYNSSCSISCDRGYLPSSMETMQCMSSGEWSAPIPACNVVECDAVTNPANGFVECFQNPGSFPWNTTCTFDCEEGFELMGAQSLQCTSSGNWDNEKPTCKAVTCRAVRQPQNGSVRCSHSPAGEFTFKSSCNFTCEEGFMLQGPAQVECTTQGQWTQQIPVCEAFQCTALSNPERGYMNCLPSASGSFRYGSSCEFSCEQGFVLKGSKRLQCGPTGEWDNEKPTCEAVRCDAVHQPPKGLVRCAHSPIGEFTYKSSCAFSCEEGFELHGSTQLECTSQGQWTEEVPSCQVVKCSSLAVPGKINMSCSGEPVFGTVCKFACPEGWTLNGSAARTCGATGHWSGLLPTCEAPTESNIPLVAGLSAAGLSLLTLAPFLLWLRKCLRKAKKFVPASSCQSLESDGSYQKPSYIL

BrCC(Br)c1ccccc1 (stereo unspecified)
inactive: [1] | [2] | [3] | [4] | [5]

C#CCO
inactive: [1] | [6] | [2] | [3] | [7] | [5]

O=C/C(Cl)=C(/Cl)C(=O)O
inactive: [2] | [3] | [4] | [7] | [8] | [5]
active: [1] 46.7 µM

CC[N+](CC)(CC)CC
inactive: [1] | [9] | [4] | [7] | [5]

CCOC(=O)Cc1ccccc1
inactive: [1] | [2] | [8] | [5]

Oc1cc(Cl)c(Cl)cc1Cl
inactive: [9] | [4] | [8] | [11] | [16]
active: [1] 55.9 µM | [7] 151 µM | [10] 35.4 µM | [12] 20 µM | [13] 16.8 µM | [14] 31.7 µM | [15] 28.7 µM

CC(=O)CN(CC(C)=O)N=O
inactive: [1] | [2] | [4] | [7] | [8]

O=c1[nH]c(=O)n(Cl)c(=O)n1Cl
inactive: [1] | [2] | [3] | [4] | [7]

O=C(O)COc1ccc(Cl)cc1
inactive: [1] | [4] | [7] | [8] | [5]

CCOP(=S)(OCC)SCSc1cc(Cl)ccc1Cl
active: [7] 25.5 µM
inactive: [1] | [3] | [8] | [5]

C=CC(=O)[O][Sn]([CH2]CCC)([CH2]CCC)[CH2]CCC
active: [1] 0.0934 µM | [9] 0.237 µM | [4] 0.00177 µM | [7] 0.000682 µM
inactive: [8] | [5]

O=NN1CCCCCC1
inactive: [1] | [9] | [4] | [7] | [5]

Cc1cc(SCc2sc(-c3ccc(C(F)(F)F)c(F)c3)nc2C)ccc1OCC(=O)O
active: [1] 0.887 µM | [9] 2.05 µM
inactive: [7] | [8] | [5]

O=c1nc(O)n(Cl)c(=O)n1Cl
inactive: [1] | [2] | [3] | [4] | [7] | [8]

OCC(c1ccc(Cl)cc1)c1ccc(Cl)cc1
inactive: [4] | [7] | [5]
active: [1] 39.2 µM | [9] 20.1 µM

C=CC(=O)OCC(COC(=O)C=C)(COC(=O)C=C)COC(=O)C=C
active: [1] 100 µM | [7] 100 µM
inactive: [6] | [2] | [3] | [8]

CCOP(=S)(OCC)O/N=C(\C#N)c1ccccc1
inactive: [4] | [5]
active: [1] 10.6 µM | [9] 1.54 µM | [7] 27.5 µM

ClCc1ccccc1Cl
inactive: [1] | [2] | [3]

O=S(=O)(F)C(F)(F)C(F)(F)C(F)(F)C(F)(F)F
inactive: [1] | [9] | [5]

BrCCCCBr
inactive: [1] | [3] | [7] | [8]

COc1nn(C(=O)NS(=O)(=O)c2ccccc2OC(F)(F)F)c(=O)n1C
inactive: [1] | [9] | [5]

COc1ccc(N)cc1
inactive: [1] | [2] | [3]

O=C(O)c1cc(I)cc(I)c1I
inactive: [9] | [8]
active: [1] 11.9 µM

Nc1nc(N)nc(Cl)n1
inactive: [1] | [6] | [3] | [8]

c1cc[c]([Sb]([c]2ccccc2)[c]2ccccc2)cc1
inactive: [4] | [8] | [5]
active: [1] 23.5 µM | [9] 8.18 µM | [7] 4.36 µM

CCCCN(CCCCO)N=O
inactive: [1] | [2] | [4] | [7] | [8]

Cc1cccc(N=Nc2ccc(N(C)C)cc2)c1
inactive: [1] | [2] | [7]

COC(=O)Nc1cccc(OC(=O)Nc2cccc(C)c2)c1
inactive: [1] | [2]

N#Cc1ccc(Cl)cc1
inactive: [1] | [6] | [2] | [3] | [7] | [5]

OC[P+](CO)(CO)CO
inactive: [1] | [6] | [4] | [8] | [5]

CC(=Cc1ccccc1)[N+](=O)[O-]
active: [1] 3.91 µM | [7] 17.3 µM
inactive: [2] | [5]

O=C(NC(=O)c1c(F)cccc1F)Nc1ccc(Cl)cc1
active: [1] 0.636 µM
inactive: [9] | [7] | [8] | [5]
